Results published in PubChem BioAssay (NCATS).
Results filed as inconclusive are left out. A call without a number means that no potency is given here. The source made the active and inactive calls. Unless noted, calls come from the whole dose curve; as a rule, active = well fitted curve in the direction sought with a large enough effect; inconclusive = small, poorly fitted or top-dose-only effect, or another doubt; inactive = no such curve, though single readings can be large; an effect the other way counts as inactive or inconclusive.

Columns and labels:
[1] = biological target: Voltage-gated inwardly rectifying potassium channel KCNH2 (Homo sapiens) (UniProt Q12809); assay: qHTS Assay for Small Molecule Inhibitors of the Human hERG Channel Activity (AID 588834);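 note: lower thallium flux fluorescence means stronger hERG block; nearly all actives have a fitted effect of over 50% in size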; note: potency is the fitted concentration of half-maximal effect
Outline: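 U2OS cells BacMam-transduced with hERG, 2000 cells/well, compound ~10 min at 37 °C before stimulation buffer. FluxOR thallium flux fluorescence read kinetically on FDSS; decrease indicates block; AC50 from Hill fits.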

[2] = biological target: Luciferin 4-monooxygenase (Photinus pyralis) (UniProt P08659); assay: Biochemical firefly luciferase enzyme assay for NPC (AID 624030);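 note: purified P. pyralis luciferase at 10 nM with luciferin and ATP substrate; nearly all actives have a fitted effect of over 70% in size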
Outline: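 Direct inhibition of firefly luciferase enzyme (10 nM final, 50 mM Tris Acetate) assessed by luminescence within 5 minutes. Percent activity scaled between DMSO and PTC124 positive control, with concentration-effect curves classified by fit quality and response.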

[3] = qHTS of Trypanosoma Brucei Inhibitors: LOPAC Validation (AID 624147)
Outline: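 Luminescence from Kinase-Glo Plus, added after a 45-minute room-temperature reaction, served as the end-point read-out. The enzyme and substrate were preincubated with compound before ADP (130 uM final) initiated turnover. Concentration-effect curves came from normalized qHTS data.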

[4] = biological target: Glucagon-like peptide 1 receptor (Homo sapiens) (UniProt P43220); assay: qHTS of GLP-1 Receptor Agonists: LOPAC Validation (AID 624148);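 note: luminescence from a luciferase reporter switched on by cAMP; higher luminescence signal means agonism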
Outline: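 Agonism scored as increased luciferase luminescence driven by cAMP in HEK293 clones carrying GLP-1R. Cells settled 12 hours, received compound for 4-6 hr at 37 deg C, 5% CO2, and were read after 12 min detection reagent at RT.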

[5] = qHTS of Nrf2 Activators: LOPAC Validation (AID 624149)
Outline: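 AREc32 cells carrying an ARE-driven firefly luciferase were grown overnight in OPTI-MEM with 5% FBS, then exposed to compounds for 24 hr at 37 deg C. Luciferase signal was read after 30 min with Steady-Glo at RT.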

[6] = HTS Assay for Allosteric Antagonists of the Human D2 Dopamine Receptor: Hit Validation in HTRF (AID 624455);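 note: stable D1 dopamine receptor cell line scored for blocking the D1 response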
Outline: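 Hits were examined in an HTRF assay using cells stably expressing the D1 dopamine receptor, scoring inhibition of the D1-mediated response. The preceding primary screen tracked calcium flux after an EC80 dopamine addition in force-coupled, inducible Hek293 Trex D2 cells.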

[7] = Cytotoxicity counterscreen for NFkB agonists and antagonists (AID 624476);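 note: cells exposed to compound for 48 hours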
[8] = qHTS Assay for Identification of Small Molecule Agonists for NFkB Signaling Pathway. (AID 624478)
Outline: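 NFkB-bla ME-180 cells (beta-lactamase reporter under NFkB response element) were plated overnight, treated with compound plus TNF alpha at 10 pM final (its EC50) for 5 hrs at 37 C, then loaded with LiveBLAzer substrate for 2 hrs.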

[9] = qHTS Assay for Identification of Small Molecule Antagonists for NFkB Signaling Pathway. (AID 624479; calls by dose curve;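 note: pathway stimulated with TNF alpha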)
[10] = Cell Proliferation Assay against the TMD8 Cell Line (AID 651645); settings: TMD8 DLBCL cell line proliferation/viability; at 46.1 µM (top of the series);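 note: cells exposed to compound for 48 h before reading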
Outline: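 TMD8 cells, 500/well in RPMI with 5% FBS, dosed immediately and grown 48 h at 37 C, 5% CO2. CellTiter-Glo luminescence normalised to DMSO 100% and 9.2 uM bortezomib (final) 0%.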

[11] = Cell Proliferation Assay against the HBL1 Cell Line (AID 651646); settings: HBL1 DLBCL cells; at 46.1 µM (top of the series);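 note: cells exposed to compound for 48 h before reading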
Outline: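 Luminescent ATP read-out (CellTiter-Glo) after 48 h compound exposure of HBL1 cells at 37 °C; percent activity was scaled between DMSO as 100% and 9.2 uM bortezomib (final) as 0%.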

[12] = S16 Schwann cell viability assay (CellTiter-Glo assay) (AID 624031);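 note: cellular ATP luminescence as a viability measure; nearly all actives have a fitted effect of over 70% in size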
Outline: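 Untransfected S16 rat Schwann cells; compound 24 h, 37 °C/5% CO2; CellTiter-Glo ATP luminescence. % activity vs no-cell wells and DMSO controls (0%); concentration-effect curves classed by r2, response magnitude, activity.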

[13] = S16 Schwann cell PMP22 intronic element firefly luciferase assay (AID 624032); note: nearly all actives have a fitted effect of over 30% in size
Outline: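 Luciferase reporter of PMP22 intronic-element expression in stably transfected S16 rat Schwann cells, read by ONE-Glo luminescence after 24 h compound exposure at 37 C. Activity scaled between DMSO (0%) and positive-control PTC124; concentration-effect curves quality-classified.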

[14] = S16 Schwann cell PMP22 intronic element beta-lactamase assay (AID 624044; calls by dose curve; note: nearly all actives have a fitted effect of over 15% in size)
Outline: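 Rat S16 Schwann cells with beta-Lac driven by a PMP22 intronic element, compound-treated 24 h at 37 °C. LiveBLAzer FRET B/G read: 460 nm normalized to potassium clavulanate vs DMSO; 535 nm FRET as viability; concentration-effect curves classified.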

[15] = biological target: Glutaminase kidney isoform, mitochondrial (Homo sapiens) (UniProt O94925); assay: qHTS for Inhibitors of Glutaminase (GLS): LOPAC Validation (AID 624146); note: nearly all actives have a fitted effect of over 60% in size; note: potency is the fitted concentration of half-maximal effect
Outline: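 Assay buffer: 45 mM KH2PO4 pH 8.2, 0.02% Tween-20. hKGA acts on L-glutamine (1 mM solution added); product glutamate is reported by an oxidase/peroxidase Amplex Red coupling, with fluorescence taken at baseline and 30 min.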

Glutaminase kidney isoform, mitochondrial (Homo sapiens), sequence (O94925 whole entry, looked up, canonical isoform): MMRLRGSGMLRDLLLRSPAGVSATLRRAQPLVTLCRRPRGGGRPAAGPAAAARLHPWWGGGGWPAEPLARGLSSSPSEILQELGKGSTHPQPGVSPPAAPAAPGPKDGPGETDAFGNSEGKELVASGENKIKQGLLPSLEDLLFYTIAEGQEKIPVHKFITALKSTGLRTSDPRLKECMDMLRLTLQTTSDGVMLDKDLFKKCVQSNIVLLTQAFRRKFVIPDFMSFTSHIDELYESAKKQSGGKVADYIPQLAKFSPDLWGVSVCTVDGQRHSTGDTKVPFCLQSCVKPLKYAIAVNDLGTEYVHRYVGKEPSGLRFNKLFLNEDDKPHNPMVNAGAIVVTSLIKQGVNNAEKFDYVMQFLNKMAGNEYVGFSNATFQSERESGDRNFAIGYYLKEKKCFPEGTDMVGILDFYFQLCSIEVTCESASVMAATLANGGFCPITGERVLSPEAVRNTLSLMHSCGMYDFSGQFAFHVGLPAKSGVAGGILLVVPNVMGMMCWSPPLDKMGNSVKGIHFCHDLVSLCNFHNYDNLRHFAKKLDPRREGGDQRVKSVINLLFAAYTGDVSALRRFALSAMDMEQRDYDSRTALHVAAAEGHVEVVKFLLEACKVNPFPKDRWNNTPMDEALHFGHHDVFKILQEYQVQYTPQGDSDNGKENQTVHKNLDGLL
Voltage-gated inwardly rectifying potassium channel KCNH2 (Homo sapiens), sequence (Q12809 whole entry, looked up): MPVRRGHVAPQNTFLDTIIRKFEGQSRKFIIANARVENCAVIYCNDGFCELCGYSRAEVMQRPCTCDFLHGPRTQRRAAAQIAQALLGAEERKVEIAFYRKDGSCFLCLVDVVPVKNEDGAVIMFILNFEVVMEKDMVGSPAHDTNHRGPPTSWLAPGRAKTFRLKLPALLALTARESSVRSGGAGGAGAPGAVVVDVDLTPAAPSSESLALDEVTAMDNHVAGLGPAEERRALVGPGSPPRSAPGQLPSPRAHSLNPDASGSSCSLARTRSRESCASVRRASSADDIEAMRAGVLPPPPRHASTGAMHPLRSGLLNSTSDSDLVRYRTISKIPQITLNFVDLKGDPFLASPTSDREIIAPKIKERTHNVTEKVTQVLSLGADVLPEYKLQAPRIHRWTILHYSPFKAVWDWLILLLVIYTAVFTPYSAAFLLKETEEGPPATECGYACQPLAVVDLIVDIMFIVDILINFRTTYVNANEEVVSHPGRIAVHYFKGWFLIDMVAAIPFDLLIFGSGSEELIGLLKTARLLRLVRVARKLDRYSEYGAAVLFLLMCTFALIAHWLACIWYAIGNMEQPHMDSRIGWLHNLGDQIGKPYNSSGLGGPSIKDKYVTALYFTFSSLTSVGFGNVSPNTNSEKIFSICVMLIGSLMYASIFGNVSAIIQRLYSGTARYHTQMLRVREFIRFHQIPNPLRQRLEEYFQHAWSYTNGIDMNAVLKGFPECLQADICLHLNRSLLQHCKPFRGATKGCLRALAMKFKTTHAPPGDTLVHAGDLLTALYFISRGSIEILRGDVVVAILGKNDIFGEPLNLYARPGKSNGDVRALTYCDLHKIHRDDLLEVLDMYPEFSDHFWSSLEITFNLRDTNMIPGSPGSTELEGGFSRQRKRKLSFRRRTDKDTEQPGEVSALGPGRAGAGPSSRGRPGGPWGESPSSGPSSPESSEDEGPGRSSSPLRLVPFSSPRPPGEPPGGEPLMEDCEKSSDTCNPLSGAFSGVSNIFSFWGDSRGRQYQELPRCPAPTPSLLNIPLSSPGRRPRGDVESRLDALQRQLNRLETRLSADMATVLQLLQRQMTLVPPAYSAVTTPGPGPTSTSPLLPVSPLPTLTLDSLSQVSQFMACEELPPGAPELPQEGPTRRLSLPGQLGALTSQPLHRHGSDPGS
Glucagon-like peptide 1 receptor (Homo sapiens), sequence (P43220 whole entry, looked up): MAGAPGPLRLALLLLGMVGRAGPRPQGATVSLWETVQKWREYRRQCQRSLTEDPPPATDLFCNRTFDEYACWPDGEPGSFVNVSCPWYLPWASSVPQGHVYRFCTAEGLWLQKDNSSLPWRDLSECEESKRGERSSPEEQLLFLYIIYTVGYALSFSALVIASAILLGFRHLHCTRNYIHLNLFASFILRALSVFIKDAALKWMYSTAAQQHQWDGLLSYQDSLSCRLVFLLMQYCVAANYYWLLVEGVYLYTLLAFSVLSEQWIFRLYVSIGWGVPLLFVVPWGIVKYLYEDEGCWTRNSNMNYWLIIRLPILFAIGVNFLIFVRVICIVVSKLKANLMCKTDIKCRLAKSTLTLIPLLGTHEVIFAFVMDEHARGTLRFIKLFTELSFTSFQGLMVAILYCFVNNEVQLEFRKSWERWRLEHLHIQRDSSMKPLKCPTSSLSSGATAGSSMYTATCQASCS
Luciferin 4-monooxygenase (Photinus pyralis), sequence (P08659 whole entry, looked up): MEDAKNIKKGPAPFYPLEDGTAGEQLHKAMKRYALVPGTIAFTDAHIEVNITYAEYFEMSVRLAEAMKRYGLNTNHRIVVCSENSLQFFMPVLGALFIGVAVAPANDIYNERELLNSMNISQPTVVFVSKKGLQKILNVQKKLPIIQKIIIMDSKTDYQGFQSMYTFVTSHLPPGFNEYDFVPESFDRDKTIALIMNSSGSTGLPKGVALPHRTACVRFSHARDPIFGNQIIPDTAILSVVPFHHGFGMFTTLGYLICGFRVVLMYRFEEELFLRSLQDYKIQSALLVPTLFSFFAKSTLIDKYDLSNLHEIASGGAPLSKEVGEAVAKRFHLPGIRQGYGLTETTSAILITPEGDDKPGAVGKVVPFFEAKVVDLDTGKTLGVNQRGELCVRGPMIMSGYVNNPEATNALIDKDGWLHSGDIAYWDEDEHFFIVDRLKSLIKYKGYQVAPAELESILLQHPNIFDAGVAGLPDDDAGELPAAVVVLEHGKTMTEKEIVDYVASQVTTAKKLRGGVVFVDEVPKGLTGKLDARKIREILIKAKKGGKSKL

## CN1CC(=O)N/C1=N/C(=O)Nc1cccc(Cl)c1
[1]
  Potency: inactive
[2]
  Potency: inactive
[3]
  Potency: inactive
[4]
  outcome: inactive
[5]
  outcome: inactive
[6]
  Potency: inactive
[7]
  Potency: inactive
[8]
  outcome: inactive
[9]
  outcome: inactive
[10]
  viability (% of control): 105%
[11]
  viability, percent of control: 111%

## CCCSc1ccc2nc(NC(=O)OC)[nH]c2c1
[1]
  Potency: inactive
[12]
  Potency: inactive

## COc1cc(/C=C/C(=O)N2CCN(CC(=O)N3CCCC3)CC2)cc(OC)c1OC
[1]
  Potency: inactive
[2]
  Potency: inactive
[12]
  Potency: inactive
[13]
  Potency: inactive
[14]
  Potency: inactive

## CCCCCCCCCCCCCCCC(=O)NCC(COP(=O)([O-])OCC[N+](C)(C)C)OCC (stereo unspecified)
[1]
  Potency: inactive
[15]
  Potency: inactive
[3]
  Potency: inactive
[4]
  outcome: inactive
[5]
  outcome: inactive
[6]
  Potency: inactive

## O=C(O)CNC(=O)C(CS)Cc1ccccc1 (stereo unspecified)
[1]
  Potency: inactive
[15]
  Potency: inactive
[3]
  Potency: inactive
[4]
  outcome: inactive
[5]
  outcome: inactive
[6]
  Potency: inactive

## N#C/C(=C\c1ccc(O)c(O)c1)C(=O)NCc1ccccc1
[1]
  Potency: 12.6 µM (active)
[15]
  Potency: 0.562 µM (active)
[3]
  Potency: inactive
[4]
  outcome: inactive
[6]
  Potency: inactive

## Cn1cc(C2=C(c3ccc(Cl)cc3Cl)C(=O)NC2=O)c2ccccc21
[1]
  Potency: 2.51 µM (active)
[15]
  Potency: inactive
[3]
  Potency: inactive
[4]
  outcome: inactive
[5]
  outcome: inactive
[6]
  Potency: inactive

## O=Nc1ccc2oc(=O)ccc2c1
[1]
  Potency: inactive
[15]
  Potency: 10 µM (active)
[3]
  Potency: inactive
[4]
  outcome: inactive
[5]
  outcome: inactive
[6]
  Potency: inactive

## O=C(O)[C@@H]1C[C@@H](C(=O)O)N1
[1]
  Potency: inactive
[15]
  Potency: inactive
[3]
  Potency: inactive
[4]
  outcome: inactive
[6]
  Potency: inactive

## O=C(O)c1cc(=O)c2ccccc2[nH]1
[1]
  Potency: inactive
[15]
  Potency: inactive
[3]
  Potency: inactive
[4]
  outcome: inactive
[5]
  outcome: inactive
[6]
  Potency: inactive

## NCCCCC(=O)O
[1]
  Potency: inactive
[15]
  Potency: inactive
[3]
  Potency: inactive
[4]
  outcome: inactive
[5]
  outcome: inactive
[6]
  Potency: inactive

## CC1CN(S(=O)(=O)c2cccc3cnccc23)CCN1 (stereo unspecified)
[1]
  Potency: inactive
[15]
  Potency: inactive
[3]
  Potency: inactive
[4]
  outcome: inactive
[5]
  outcome: inactive
[6]
  Potency: inactive

## COc1ccccc1CNCCCCCCNCCCCCCCCNCCCCCCNCc1ccccc1OC
[1]
  Potency: inactive
[15]
  Potency: inactive
[3]
  Potency: inactive
[4]
  outcome: inactive
[6]
  Potency: inactive

## Ic1ccc(N2CCN(Cc3c[nH]c4ncccc34)CC2)cc1
[1]
  Potency: 1.12 µM (active)
[15]
  Potency: inactive
[3]
  Potency: inactive
[4]
  outcome: inactive
[5]
  outcome: inactive
[6]
  Potency: inactive

## O=C(O)c1cc([N+](=O)[O-])ccc1NCCCc1ccccc1
[1]
  Potency: inactive
[15]
  Potency: inactive
[3]
  Potency: inactive
[4]
  outcome: inactive
[6]
  Potency: inactive

## C[C@@H](NC(=O)/C(C#N)=C/c1ccc(O)c(O)c1)c1ccccc1
[1]
  Potency: inactive
[15]
  Potency: 1 µM (active)
[4]
  outcome: inactive
[5]
  outcome: inactive
[6]
  Potency: inactive
